Laboratory results as given in PubChem BioAssay (NCATS).
Results filed as inconclusive are left out. The source made the active and inactive calls. The call rests on the fitted dose curve; in most records, active means well fitted activation curve with a large enough effect; inconclusive means small, poorly fitted or top-dose-only effect; inactive means no such curve, though single readings can be large or run the other way.

test: qHTS for Activators of Parkin Expression: LOPAC Validation Assay (FLuc Reporter) (AID 720573); conditions: Cell line, PRKN promoter firefly luciferase reporter, vehicle wells = 0, positive control = 100%; series mostly up to 46.1 µM
Source text: Parkin is an E3 ubiquitin ligase localized in the cytosol of cells expressed in many tissues, including brain, skeletal muscle, heart and liver tissues. One hour after stress induction by mitochondrial uncouplers (which mimic mitochondria damage by decreasing the mitochondrial inner membrane electrochemical gradient that is used to produce ATP), Parkin translocates from the cytosol to mitochondria in many cultured cell types, including neurons and HeLa cells. Administration of other mitochondrial poisons, such as Paraquat and azide in cells lacking mitochondrial DNA (mtDNA), induces Parkin translocation to mitochondria. […] It was proposed that Parkin (together with Pink1) mediates a mitochondrial quality control pathway to maintain organelle population fidelity by removing damaged mitochondria. Understanding the normal physiologic role of Parkin (and Pink1) may uncover novel treatment strategies for sporadic Parkinson's disease patients with mutation in these genes.
A cell based qHTS in 1536 well format was developed assess modulation of Parkin expression using a neuronal cell line that stably expresses a stably expresses a luminescent coincidence reporter (FLuc and NLuc reporters) behind the Parkin promoter. The LOPAC library is used to validate the assay for quantitative high-throughput screening. The data herein reports the signal from the FLuc reporter. An increase in this signal = activation of Parkin expression. For this assay , a positive control normalized signal increase corresponding to a high quality qHTS curve class in both luminescent channels is the desired outcome for this assay.
NIH Chemical Genomics Center [NCGC]
NIH Molecular Libraries Probe Centers Network [MLPCN]
Assay Submitter (PI): Richard Youle, National Institute of Neurological Disorders and Strokes (NINDS), NIH
[1] Narendra, D., et al., Parkin is recruited selectively to impaired mitochondria and promotes their autophagy. J Cell Biol, 2008. 183(5): p. 795-803.
[2] Suen, D.F., et al., Parkin overexpression selects against a deleterious mtDNA mutation in heteroplasmic cybrid cells. Proc Natl Acad Sci U S A, 2010. […] 11835-40.
[3] Cheng K, Inglese J. A coincedence reporter-gene system for high-throughput screening. Nat Methods. 2012: 9(10);937
Five microliters (1,500 cells/well) of the Parkin coincidence reporter cells were seeded to 1536 well assay plates (Greiner Catalog # 789173-F) and incubated at 37 C, 5% CO2 for 24 hours. Compounds (23 nL) were pinned using the Kalypsys robotic system equipped with 1536 pin head adaptor in 7-point dose response. The assay plates were incubated for additional 24 hr at 37 C, 5% CO2 followed by a volume reduction in each well to 2 uL using an automated plate washer/aspirator. Following the volume reduction,2 uL of FLuc detection reagent and plates were incubated for 10 minutes at room temperature. The FLuc luminescence signal was obtained using the PerkinElmer ViewLux plate imager and then 2 uL of NanoLuc detection reagent was added to the plates. After another 10 minute incubation, NanoLuc signal was obtained using the PerkinElmer ViewLux plate imager as before. Data from each channel was normalized to DMSO (neutral control) and the positive control compounds (100%).

Compound | outcome
COC(=O)C1=C(C)NC(C)=C(C(=O)OC(C)(C)CN(C)CCC(c2ccccc2)c2ccccc2)C1c1cccc([N+](=O)[O-])c1 (stereo not given) | inactive
COCCCC/C(=N\OCCN)c1ccc(C(F)(F)F)cc1 | inactive
NC(N)=NC(=O)Cc1c(Cl)cccc1Cl | inactive
C[C@]12CC[C@@H]3c4ccc(O)cc4C[C@@H](CCCCCCCCCS(=O)CCCC(F)(F)C(F)(F)F)[C@H]3[C@@H]1CC[C@@H]2O (stereo not given in full) | inactive
COCC(=O)O[C@]1(CCN(C)CCCc2nc3ccccc3[nH]2)CCc2cc(F)ccc2[C@@H]1C(C)C | inactive
CCOC(=O)c1cnc2c(cnn2CC)c1NN=C(C)C | inactive
CN(C)C(=O)Oc1cccc([N+](C)(C)C)c1 | inactive
Nc1ncn([C@@H]2O[C@H](CO)[C@@H](O)[C@H]2O)c(=O)n1 | inactive
CC(C)[N+](C)(CCOC(=O)C1c2ccccc2Oc2ccccc21)C(C)C | inactive
CCN(CC)CCNC(=O)c1cc(S(C)(=O)=O)ccc1OC | inactive
CN(C)[C@@H]1C(=O)C(C(N)=O)=C(O)[C@@]2(O)C(=O)C3=C(O)c4c(O)ccc(Cl)c4[C@@H](O)[C@H]3C[C@@H]12 | inactive
Cc1cc(C)c(/C=C2\C(=O)Nc3ccccc32)[nH]1 | inactive
CCCCNc1c(C(=O)OCC)c(C)nc2c1cnn2CC | inactive
CO[C@@]1(NC(=O)CSCC#N)C(=O)N2C(C(=O)O)=C(CSc3nnnn3C)CS[C@@H]21 | inactive
COc1ccc(CN(CCN(C)C)c2ccccn2)cc1 | inactive
NC(=O)N1c2ccccc2C=Cc2ccccc21 | inactive
Cc1ccc(/C(=C\CN2CCCC2)c2ccccn2)cc1 | inactive
C[C@H](CS)C(=O)N1CCC[C@H]1C(=O)O | inactive
NC1=NCC2c3ccccc3Cc3ccccc3N12 (stereo not given) | inactive
O=C(CCNNC(=O)c1ccncc1)NCc1ccccc1 | inactive

Compound | outcome
O=C1NCN(c2ccccc2)C12CCN(CCCC(c1ccc(F)cc1)c1ccc(F)cc1)CC2 | inactive
O=C(O)CP(=O)(O)O | inactive
Nc1c2c(nc3ccccc13)CCCC2O (stereo not given) | inactive
CC(=O)Nc1nnc(S(N)(=O)=O)s1 | inactive
CCCN(CCC)CCc1cccc2c1CC(=O)N2 | inactive
C[C@@H](O)[C@H]1C(=O)N2C(C(=O)O)=C(SCCN=CN)C[C@H]12 | inactive
CCOC(=O)C1=C(C)NC(C)=C(C(=O)OC)C1c1cccc([N+](=O)[O-])c1 (stereo not given) | inactive
NCCCNCCSP(=O)(O)O | inactive
c1cc(CN2CCCCC2)cc(OCCCNc2nc3ccccc3s2)c1 | inactive
CN=C(NC#N)NCCSCc1nc[nH]c1C | inactive
CN(C)CCCN1c2ccccc2Sc2ccc(C(F)(F)F)cc21 | inactive
CCCOc1ccccc1-c1nc2n[nH]nc2c(=O)[nH]1 | inactive
FC(F)(F)c1ccccc1-n1ccnc1 | inactive
CC(C)(C)NCC(O)c1cc(O)cc(O)c1 (stereo not given) | inactive
Cc1scc2c1N(C(=O)CN1CCN(C)CC1)c1ccccc1NC2=O | inactive
CN1CCN(C2=Nc3ccccc3Oc3ccc(Cl)cc32)CC1 | inactive
CCCCNC(=O)NS(=O)(=O)c1ccc(C)cc1 | inactive
CCN(Cc1ccncc1)C(=O)C(CO)c1ccccc1 (stereo not given) | inactive
CC(C)(C)c1ccc(C(=O)CCCN2CCC(OC(c3ccccc3)c3ccccc3)CC2)cc1 | inactive
CN1C(=O)CC[C@H]1c1cccnc1 | inactive
